Measurements taken from the supplement of paper PMC9801561.
± gives the standard deviation of the averaged measurements.

Tests used:
[1] = system: Escherichia coli Nissle 1917; assay: area under OmniLog respiration curve over 48 h (OmniLog units x h); higher = more growth / nutrient utilisation; extreme values may be limits of the assay; settings: incubation: 48 h, 37 °C
[2] = system: Escherichia coli Nissle 1917; assay: DuctApe activity index of respiration/growth curve (0 no growth to 9 maximum) (index 0-9); higher = more growth / nutrient utilisation, active = 3 or more; extreme values may be limits of the assay; settings: incubation: 48 h, 37 °C
[3] = nutrient role: sole nitrogen source (pyruvate carbon)
[4] = nutrient role: C-Source, carboxylic acid
[5] = nutrient role: sole sulfur source (pyruvate carbon)
[6] = nutrient role: sole phosphorus source (pyruvate carbon)
[7] = nutrient role: C-Source, carbohydrate
[8] = nutrient role: C-Source, amino acid
[9] = nutrient role: N-Source, inorganic
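Wherever DuctApe activity index of respiration/growth curve (0 no growth to 9 maximum) is given: biolog PM4 phosphorus and sulfur plates, tetrazolium violet dye reduction read in the OmniLog every 15 min, kinetic curves scored by DuctApe, each plate run in triplicate.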

Which “area under OmniLog respiration curve” value [1, 3] does the source give for `NC(=O)C[C@@H](N)C(=O)O` [D-Asparagine] here?
The value was 1420 ± 780.

And the DuctApe activity index [2, 3]?
Its DuctApe activity index is 2.33 (inactive).

Which “area under OmniLog respiration curve” value [1, 4] does the source give for `C/C(=C/C(=O)O)C(=O)O` [Citraconic acid] here?
Its value is 4.72.

And the DuctApe activity index [2, 4]?
Its DuctApe activity index is 0 (inactive).

With `C[C@H](N)C(=O)N[C@H](C(=O)O)[C@@H](C)O` as the molecule, how does the “area under OmniLog respiration curve” value [1, 3] read?
Its value is 7530 ± 1100.

What about the DuctApe activity index [2, 3] of the same molecule?
Its DuctApe activity index is 8 (active).

For `O=C1O[C@H]([C@@H](O)CO)[C@@H](O)[C@@H]1O` [L-Galactonic acid-g-Lactone], which “area under OmniLog respiration curve” value [1, 4] is on record?
The value was 10200 ± 640.

And the DuctApe activity index [2, 4]?
Its DuctApe activity index is 9 (active).

How did the “area under OmniLog respiration curve” value [1, 5] turn out when `O=S(=O)(O)O` [Sulfate] was run?
Its value is 6810 ± 400.

What about the DuctApe activity index [2, 5] of the same molecule?
Its DuctApe activity index is 7.33 (active).

What does the source list for `NC(CCSCC(N)C(=O)O)C(=O)O` (stereo not given) [Cystathionine]?
area under OmniLog respiration curve [1, 5]: 4100 ± 130; DuctApe activity index [2, 5]: 6 (active)

Which “area under OmniLog respiration curve” value [1, 6] does the source give for `Cc1cn([C@H]2C[C@H](O)[C@@H](COP(=O)(O)O)O2)c(=O)[nH]c1=O` [Thymidine 5`-Monophosphate] here?
The value was 8850 ± 380.

What about the DuctApe activity index [2, 6] of the same molecule?
The DuctApe activity index was 8.67 (active).

Which results are given for `C[N+](C)(C)CCOP(=O)(O)O` [Phosphoryl Choline]?
area under OmniLog respiration curve [1, 6]: 8840 ± 430; DuctApe activity index [2, 6]: 8.67 (active)

Which “area under OmniLog respiration curve” value [1, 3] does the source give for `Nc1[nH]cnc2ncnc1-2` [Adenine] here?
Its value is 5810 ± 860.

What about the DuctApe activity index [2, 3] of the same molecule?
The DuctApe activity index was 6.67 (active).

`NCCCCCC(=O)O` [e-Amino-N-Caproic acid] was tested. Which “area under OmniLog respiration curve” value [1, 3] did it give?
Its value is 1240 ± 1000.

What about the DuctApe activity index [2, 3] of the same molecule?
Its DuctApe activity index is 2.33 (inactive).

Which results are given for `CC(O)(CC(=O)O)C(=O)O` (stereo not given) [Citramalic acid]?
area under OmniLog respiration curve [1, 4]: 4.72; DuctApe activity index [2, 4]: 0 (inactive)

How did the “area under OmniLog respiration curve” value [1, 5] turn out when `N[C@@H](CSCSC[C@H](N)C(=O)O)C(=O)O` [L-Djenkolic acid] was run?
Its value is 7730 ± 190.

And the DuctApe activity index [2, 5]?
The DuctApe activity index was 8 (active).

What does the source list for `O=P(O)(O)OC[C@H]1OC(O)[C@@H](O)[C@@H](O)[C@@H]1O` (stereo partly drawn) [D-Mannose-6-Phosphate]?
area under OmniLog respiration curve [1, 6]: 8540 ± 570; DuctApe activity index [2, 6]: 8.33 (active)

`OC[C@@H](O)[C@H](O)[C@@H](O)CO` [Xylitol] was tested. Which “area under OmniLog respiration curve” value [1, 7] did it give?
The value was 4.72.

What about the DuctApe activity index [2, 7] of the same molecule?
The DuctApe activity index was 0 (inactive).

Which “area under OmniLog respiration curve” value [1, 4] does the source give for `O=C(O)[C@H]1OC(O)[C@H](O)[C@@H](O)[C@H]1O` (stereo partly drawn) [D-Galacturonic acid] here?
The value was 10200 ± 880.

What about the DuctApe activity index [2, 4] of the same molecule?
Its DuctApe activity index is 9 (active).

With `CC(=O)N[C@@H](CO)[C@@H](O)[C@H](O)[C@H](O)CO` [N-Acetyl-D-Glucosaminitol] as the molecule, how does the “area under OmniLog respiration curve” value [1, 7] read?
The value was 4.72.

And the DuctApe activity index [2, 7]?
The DuctApe activity index was 0 (inactive).

What does the source list for `O=C(O)C(CO)OP(=O)(O)O` [D-2-Phospho-Glyceric acid]?
area under OmniLog respiration curve [1, 6]: 9640 ± 700; DuctApe activity index [2, 6]: 9 (active)

What does the source list for `C[C@H](N)C(=O)N[C@@H](CCC(=O)O)C(=O)O`?
area under OmniLog respiration curve [1, 3]: 8550 ± 1300; DuctApe activity index [2, 3]: 8.33 (active)

What does the source list for `OC[C@H]1O[C@@](CO)(O[C@H]2O[C@H](CO)[C@@H](O)[C@H](O)[C@H]2O)[C@@H](O[C@H]2O[C@H](CO)[C@@H](O)[C@H](O)[C@H]2O)[C@@H]1O` [D-Melezitose]?
area under OmniLog respiration curve [1, 7]: 106 ± 150; DuctApe activity index [2, 7]: 1 (inactive)

`OC[C@@H](O)[C@@H](O)CO` [i-Erythritol] was tested. Which “area under OmniLog respiration curve” value [1, 7] did it give?
The value was 4.72.

What about the DuctApe activity index [2, 7] of the same molecule?
The DuctApe activity index was 0 (inactive).

`C[N+](C)(C)CC(O)CC(=O)[O-]` (racemic) [D,L-Carnitine] was tested. Which “area under OmniLog respiration curve” value [1, 4] did it give?
Its value is 5.03 ± 0.54.

What about the DuctApe activity index [2, 4] of the same molecule?
The DuctApe activity index was 0 (inactive).

What does the source list for `O=c1ccn(C2OC(COP(=O)(O)O)C(O)C2O)c(=O)[nH]1` (stereo not given) [Uridine 5`-Monophosphate]?
area under OmniLog respiration curve [1, 6]: 8960 ± 820; DuctApe activity index [2, 6]: 8.67 (active)

What does the source list for `OC[C@H]1O[C@@H](S)[C@H](O)[C@@H](O)[C@@H]1O` [1-Thio-b-D-Glucose]?
area under OmniLog respiration curve [1, 5]: 1240 ± 430; DuctApe activity index [2, 5]: 2.67 (inactive)

For `C[C@@H](O)[C@H](O)[C@H](O)[C@@H](O)C=O` [D-Fucose], which “area under OmniLog respiration curve” value [1, 7] is on record?
The value was 21 ± 25.

And the DuctApe activity index [2, 7]?
Its DuctApe activity index is 0 (inactive).

Which “area under OmniLog respiration curve” value [1, 7] does the source give for `O=C(CO)[C@@H](O)[C@H](O)[C@H](O)CO[C@H]1O[C@H](CO)[C@@H](O)[C@H](O)[C@H]1O` [Palatinose] here?
The value was 174 ± 160.

What about the DuctApe activity index [2, 7] of the same molecule?
The DuctApe activity index was 0 (inactive).

With `CC(=O)N[C@@H](CS)C(=O)O` [N-Acetyl-L-Cysteine] as the molecule, how does the “area under OmniLog respiration curve” value [1, 5] read?
The value was 55.4 ± 54.

And the DuctApe activity index [2, 5]?
The DuctApe activity index was 0.333 (inactive).

With `CO[C@@H]1O[C@H](C(=O)O)[C@@H](O)[C@H](O)[C@H]1O` [b-Methyl-D-Glucuronic acid] as the molecule, how does the “area under OmniLog respiration curve” value [1, 4] read?
Its value is 6620 ± 580.

What about the DuctApe activity index [2, 4] of the same molecule?
The DuctApe activity index was 7.33 (active).

What does the source list for `C[S+]([O-])CC[C@H](N)C(=O)O` (stereo partly drawn) [L-Methionine Sulfoxide]?
area under OmniLog respiration curve [1, 5]: 5350 ± 130; DuctApe activity index [2, 5]: 7 (active)

What does the source list for `O=C(O)[C@H](O)[C@@H](O)[C@H](O)[C@H](O)CO` [D-Gluconic acid]?
area under OmniLog respiration curve [1, 4]: 10300 ± 700; DuctApe activity index [2, 4]: 9 (active)

For `Nc1ccn([C@@H]2O[C@H](CO)[C@@H](O)[C@H]2OP(=O)(O)O)c(=O)n1` [Cytidine 2`-Monophosphate], which “area under OmniLog respiration curve” value [1, 6] is on record?
Its value is 9170 ± 640.

What about the DuctApe activity index [2, 6] of the same molecule?
The DuctApe activity index was 8.67 (active).

How did the “area under OmniLog respiration curve” value [1, 3] turn out when `N[C@H](CCC(=O)O)C(=O)O` [D-Glutamic acid] was run?
The value was 57.1 ± 89.

And the DuctApe activity index [2, 3]?
The DuctApe activity index was 0.667 (inactive).

What does the source list for `OC[C@H](O)C(O)[C@@H](O)CO` [L-Arabitol]?
area under OmniLog respiration curve [1, 7]: 4.72; DuctApe activity index [2, 7]: 0 (inactive)

Which “area under OmniLog respiration curve” value [1, 3] does the source give for `NC=O` [Formamide] here?
The value was 38.4 ± 58.

What about the DuctApe activity index [2, 3] of the same molecule?
The DuctApe activity index was 0 (inactive).

Which results are given for `N[C@H]1C(O)O[C@H](CO)[C@H](O)[C@@H]1O` (stereo partly drawn) [D-Galactosamine]?
area under OmniLog respiration curve [1, 3]: 11.2 ± 11; DuctApe activity index [2, 3]: 0 (inactive)

Which results are given for `N[C@@H](CSC[C@H](N)C(=O)O)C(=O)O` [Lanthionine]?
area under OmniLog respiration curve [1, 5]: 7490 ± 330; DuctApe activity index [2, 5]: 8 (active)

Which “area under OmniLog respiration curve” value [1, 4] does the source give for `CC(=O)C(=O)O` [Pyruvic acid] here?
Its value is 9610 ± 520.

And the DuctApe activity index [2, 4]?
Its DuctApe activity index is 9 (active).

How did the “area under OmniLog respiration curve” value [1, 5] turn out when `N[C@@H](CCC(=O)N[C@@H](CS)C(=O)NCC(=O)O)C(=O)O` [Glutathione] was run?
The value was 1690 ± 30.

What about the DuctApe activity index [2, 5] of the same molecule?
The DuctApe activity index was 5 (active).

For `NCC(=O)N1CCC[C@H]1C(=O)O`, which “area under OmniLog respiration curve” value [1, 8] is on record?
Its value is 7860 ± 920.

And the DuctApe activity index [2, 8]?
Its DuctApe activity index is 8 (active).

Which results are given for `NCC(=O)N[C@@H](CC(=O)O)C(=O)O`?
area under OmniLog respiration curve [1, 8]: 8800 ± 750; DuctApe activity index [2, 8]: 8.67 (active)

Which results are given for `O=NO` [Nitrite]?
area under OmniLog respiration curve [1, 9]: 122 ± 150; DuctApe activity index [2, 9]: 0.667 (inactive)
